# DT40 TDP1 CPT – DT40-hTDP1 cell growth loss with CPT. 12% of 420,000 active. chicken DT40 Tdp1-/-;hTDP1 cells + 20 nM CPT, ATP luminescence, 48 h. AID 686979. Potency, µM (series often up to 46.2 µM), most hits filed as inhibitors; note: nearly all actives have a fitted effect of over 55% in size
#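 Cell growth measured by CellTiter-Glo luminescence after a minimum 48 h, 37 C compound exposure with 20 nM CPT in Tdp1-knockout DT40 cells stably expressing hTDP1, seeded 400/well; qHTS titration format.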
# KB-V1 MDR tox – KB-V1 MDR subline cytotoxicity; KB-V1 MDR cells viability, CellTiter-Glo, 72 h; Potency, µM (doses to about 46.1 µM), actives largely listed as cytotoxic; 3.4% of 400,000 active; AID 1347076; note: nearly all actives have a fitted effect of over 60% in size
#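 qHTS viability screen in drug-selected KB-V1 MDR cells: 72 h compound treatment at 37 degrees C, ATP luminescence end point.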
# KB-3-1 cytotox – KB-3-1 parental cell cytotoxicity; KB-3-1 viability, CellTiter-Glo ATP luminescence, 72 h; Potency, µM (series often up to 46.1 µM), usual class: cytotoxic; 1.4% of 400,000 active; AID 1347075; note: nearly all actives have a fitted effect of over 60% in size
#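 Cytotoxicity measured as CellTiter-Glo luminescence after 72 h at 37 C. Compound titrations were pinned onto drug-naive KB-3-1 parental adenocarcinoma cells grown in DMEM with 10% FBS, and normalized data fitted to concentration-response curves.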
# HT1080 IDH1KD tx – toxicity to HT-1080 IDH1 knockdown cells (counter line). HT-1080 IDH1 knockdown viability, ATP luminescence, 48 h. Potency, µM (highest dose often 46.1 µM), actives largely listed as cytotoxic. AID 686971. 2% of 360,000 active
#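 Using the IDH1-knockdown HT-1080 line run in the same batch and compound series as the NT line, viability after 48 h at 37 °C was determined by CellTiter-Glo luminescence and expressed as % activity.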
# HT1080NT lethal – kills 2HG-producing HT-1080-NT fibrosarcoma cells; Potency, µM (highest dose often 46.1 µM), usual class: cytotoxic; HT-1080-NT fibrosarcoma viability, CellTiter-Glo ATP luminescence, 48 h; AID 686970; 1.6% of 360,000 active;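 note: NT is the 2HG producing partner of a matched IDH1 knockdown line; nearly all actives have a fitted effect of over 55% in size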
#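 Viability of the 2HG-overproducing fibrosarcoma line after 48 hours of compound exposure at 37 degrees C was determined by luminescence with CellTiter-Glo, and concentration-effect curves were then fitted and categorized.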
# TDP1 cell noCPT – qHTS for Inhibitors of human tyrosyl-DNA phosphodiesterase 1 (TDP1): qHTS in cells in absence of CPT | DT40 Tdp1-/- hTDP1 cells, no CPT, ATP luminescence, 48 h | Potency, µM (doses to about 46.2 µM), actives largely listed as inhibitors | 15% of 420,000 active | AID 686978, 2013; note: nearly all actives have a fitted effect of over 55% in size
#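 Chicken DT40 Tdp1-/- cells stably complemented with human TDP1 were seeded at 400 cells/well with DMSO in place of 20 nM camptothecin. After compound pinning, cells grew at least 48 hr at 37 °C; viability read by CellTiter-Glo luminescence.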
# A number is an active result; – = inactive; ? = inconclusive; · = not tested or not shown; ! = a repeat was not active; [ ] = another dose, or the depositor's remark. Rows were chosen to be rich in hits. Some 19% of all compounds tested hit in one or more screens of this group. Calls come from the whole dose curve; as a rule, active = well fitted curve in the direction sought with a large enough effect; inconclusive = small, poorly fitted or top-dose-only effect, or another doubt; inactive = no such curve, though single readings can be large; an effect the other way counts as inactive or inconclusive.
SMILES,DT40 TDP1 CPT,KB-V1 MDR tox,KB-3-1 cytotox,HT1080 IDH1KD tx,HT1080NT lethal,TDP1 cell noCPT
CCOC(=O)CC(=O)CSc1nc2c(cc1C#N)CCCCC2,–,–,–,–,–,–
CO/N=C(\C(=O)N[C@@H]1C(=O)N2C(C(=O)[O-])=C(C[n+]3cccc4c3CCC4)CS[C@H]12)c1csc(N)n1,?,·,·,·,·,–
CN(C)C(=O)C(OC(=O)c1ccc2ccccc2n1)c1ccccc1 (stereo not drawn),–,–,?,–,–,–
Cc1nc(NC(=O)c2cc3c(C)nn(-c4ccccc4)c3s2)sc1C(=O)Nc1ccccc1,?,–,–,–,–,21µM
CC(=O)N1C(=O)c2cccc3cccc(c23)C(=O)N1C(C)=O,–,–,–,–,–,–
COc1ccc(CCC(=O)O)cc1,–,–,–,·,·,–
Cc1nc2cccnc2n1-c1cccc(C(=O)N2CCN(c3ccc(Cl)cc3)CC2)c1,5.8µM,–,12µM,·,·,2.6µM
c1ccc(C(Nc2cccnc2)c2ccccc2)cc1,?,21µM,–,–,–,?
O=C1c2ccccc2C2=Nc3ccccc3SC(c3ccc(Cl)cc3)C12 (stereo not drawn),?,–,–,?,?,?
Cc1ccc(C(=O)Nc2cc3ccccc3oc2=O)cc1,2.1µM,4.1µM,3.3µM,–,–,3.7µM
CCOc1ccc(NC(=O)CC2C(=O)N(c3ccc(OC)cc3)C(=O)N2CCc2cccs2)cc1 (stereo not drawn),–,18µM,–,–,–,?
COc1cccc(C(=O)C2CCCN(Cc3cccc(OCCO)c3)C2)c1 (stereo not drawn),–,–,?,–,–,–
O=C(NNC(=S)NC1CCCCC1)c1ccc2c(c1)OCO2,?,–,–,–,–,18µM
COc1cc(NC(=O)c2cnc(NCc3ccccc3)nc2C)cc(OC)c1OC,?,10µM,?,?,?,?
Clc1ccccn1,–,–,–,–,–,–
COc1ccccc1N1CCN(/N=C/c2ccc([N+](=O)[O-])cc2)CC1,?,–,–,–,–,?
COc1ccccc1C1CN(Cc2cccc(C)n2)Cc2ccccc2O1 (stereo not drawn),–[9.04 µM],·,·,·,·,16µM
CN1CCc2c(sc(NC(=O)C3CCN(S(=O)(=O)c4cccs4)CC3)c2C(N)=O)C1,–,–,–,–,–,–
CN(c1ccccc1)S(=O)(=O)c1ccc(NC(=O)c2nc(S(C)(=O)=O)ncc2Cl)cc1,0.65µM,?,?,12µM,?,0.58µM
O=C(Nc1ccc([N+](=O)[O-])cc1)c1nc[nH]c1C(=O)NC1CCCCC1,?,–,?,–,–,?
Cc1cc(C)cc(-n2c(SCC(=O)Nc3nnc(C)s3)nc3c([nH]c4ccccc43)c2=O)c1,?,–,–,·,·,?
CC(C)c1nc(SCC(=O)Nc2cccc3ccccc23)n[nH]1,–,–,–,–,–,–
CC(C)c1cc(NC(=O)CCl)on1,13µM,–,?,25.9µM,18.4µM,9.2µM
Cc1cc(C)c2nc(N(CCCN(C)C)C(=O)C3=COCCO3)sc2c1,16µM,–,–,–,–,21µM
COc1cccc(C(=O)Nc2ccccc2)c1,–,–,–,–,–,–
SMILES,DT40 TDP1 CPT,KB-V1 MDR tox,KB-3-1 cytotox,HT1080 IDH1KD tx,HT1080NT lethal,TDP1 cell noCPT
Cc1ccc(NC(=O)CSc2ccccc2)cc1S(=O)(=O)N1CCOCC1,?,–,–,–,–,?
CCc1cc2c(=O)c(-c3ccc(F)cc3)c(C)oc2cc1OCC(=O)O,–,–,–,?,–,–
CCNc1nc(C#N)nc(N2CCCCC2)n1,?,–,–,·,·,?
Clc1ccc(Nc2nc(Nc3ccc(Cl)cc3)nc(N3CCOCC3)n2)cc1,?,–,–,·,·,?
COCCNC(=O)C1CCN(S(=O)(=O)c2ccc3c(c2)CCCN3C(C)=O)CC1,–,?,–,·,·,–
COc1ccccc1OCCCn1cc(C#N)c2ccccc21,–,5.2µM,12µM,–,–,?
CC(C)CC(=O)Nc1ccc(C(=O)COc2ccc(-c3nnco3)cc2)cc1,?,–,–,–,–,23.1µM
CCCCCCCNC(=O)C1(CC2CC(c3cccc(Br)c3)=NO2)CCNCC1 (stereo not drawn),13µM,?,?,?,?,16.4µM
COc1ccc(NC(=O)CC2C(=O)N(c3ccccc3)C(=O)N2CCc2sccc2C)cc1 (stereo not drawn),?,–,–,·,·,16µM
Cc1sc(NC(=O)c2cccc([N+](=O)[O-])c2)c(C(N)=O)c1-c1ccc(C(C)(C)C)cc1,?,–,–,–,–,21µM
CCc1ccc2ncc(S(=O)(=O)c3ccc(C)c(C)c3)c(N3CCCC3)c2c1,23µM,?,18µM,?,?,15µM
COCCN1Cc2cccc(C(=O)Nc3ccc(Cl)cc3Cl)c2C1=O,–,–,–,·,·,?
O=S(=O)(c1ccc(Oc2ccc(Cl)cc2)nc1)N1CCOCC1,–,–,–,–,–,–
Cc1cc(C(=O)NNC(=O)COc2ccccc2Cl)n[nH]1,–,–,–,–,–,–
CC(Sc1nc(=O)cc(N)n1CCc1ccccc1)C(=O)Nc1ccc(Cl)cc1 (stereo not drawn),?,–,–,·,·,?
Cc1ccc(S(=O)(=O)N(CCC#N)C2CCCCC2)c2nsnc12,16.4µM,?,–,–,–,18.4µM
CCn1c2ccccc2c2cc(/C=N/n3c(-c4cc(C)[nH]n4)n[nH]c3=S)ccc21,21µM,–,–,?,–,?
O=C(CNC(=O)c1ccccc1Br)Nc1cccc(S(=O)(=O)Nc2ccccc2Cl)c1,–,–,–,–,–,–
COc1ccc(/C=N/n2c(=O)[nH]c3c([nH]c4ccc(C)cc43)c2=O)cc1CN1CCOCC1,?,–,–,–,–,?
Cc1c(C(=O)Nc2ccc3c(c2)OCCO3)oc2ccc(Br)cc12,–,21µM,–,–,–,–
COc1cccc(-c2cnc3c(NC(C)=O)cc(-c4cccc(C(=O)NCCO)c4)cn23)c1,16.4µM,–,–,–,–,?
CCCCCCCNC(=O)C1(CC2CC(c3ccc(Cl)cc3)=NO2)CCN(C(=O)Cc2ccc(F)cc2)CC1 (stereo not drawn),?,–,–,–,–,?
CCc1ccccc1N1CC23C=CC(O2)C(C(=O)O)C3C1=O (stereo not drawn),18.4µM,–,–,–,–,–
O=C(Cn1cnc([N+](=O)[O-])n1)N/N=C/c1ccc(O)cc1O,?,–,–,18µM,?,12µM
Cc1cc(C)nc(Nc2nc(C(N)Cc3ccc(C(F)(F)F)cc3)cs2)n1 (stereo not drawn),6.5µM,?,?,?,?,6.5µM
CCOC(=O)C1=CCN(S(=O)(=O)c2ccc(F)cc2)C1c1cccc(F)c1 (stereo not drawn),–,?,–,–,–,?
Cc1cccc(C(C)C)c1NC(=O)C1CN(S(=O)(=O)c2ccccc2)CCN1S(=O)(=O)c1ccccc1 (stereo not drawn),25.9µM,4.11µM,–,–,–,18.4µM
